This note sets out measurements from PMC7862700, “An all-to-all approach to the identification of sequence-specific readers for epigenetic DNA modifications on cytosine”.

Assay in all cases: DAPPL (digital affinity profiling via proximity ligation, sequencing); 10 mM Tris-HCl pH 7.5, 50 mM NaCl, 1 mM DTT, 4% glycerol, room temperature, 30 min; GST-TFs on glutathione beads, 16-mer random dsDNA library, 0.1% formaldehyde crosslink after washing; high values mean tight binding
Common to all, as to conditions: protein: recombinant; tags: N-terminal GST; dsDNA, one strand shown

The target in one test is T1, FLI1 (Homo sapiens, UniProt Q01543 1-452).
T1 sequence: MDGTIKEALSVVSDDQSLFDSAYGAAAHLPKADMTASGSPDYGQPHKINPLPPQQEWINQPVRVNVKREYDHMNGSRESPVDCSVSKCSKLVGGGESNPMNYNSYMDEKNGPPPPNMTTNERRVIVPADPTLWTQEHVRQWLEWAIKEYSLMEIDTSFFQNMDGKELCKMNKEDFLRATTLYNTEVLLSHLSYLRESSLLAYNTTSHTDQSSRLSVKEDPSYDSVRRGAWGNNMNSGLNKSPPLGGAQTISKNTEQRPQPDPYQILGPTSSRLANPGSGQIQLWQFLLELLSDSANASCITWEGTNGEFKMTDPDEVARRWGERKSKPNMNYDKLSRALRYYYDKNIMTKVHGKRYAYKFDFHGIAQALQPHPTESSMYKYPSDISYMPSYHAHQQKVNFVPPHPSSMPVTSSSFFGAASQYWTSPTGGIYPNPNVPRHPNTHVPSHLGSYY
A digest of the protocol:
(§1)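 Pools of DNA-barcoded human transcription factors, expressed in yeast as GST fusions on glutathione beads and combined with a tag-only sample, were incubated with 200 nmole of a 16-mer random double-stranded DNA library. Incubation took 30 min at room temperature in Tris/NaCl/DTT/glycerol buffer and was followed by washing, 0.1% formaldehyde crosslinking, proximity ligation (BsaI/T4 ligase, 1 h, 37 °C), PCR amplification and sequencing on an Illumina NextSeq500. Binding signal is the ratio of a hexamer's read frequency for a factor to its frequency for the tag-only sample.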

The target in another test is T2, ELK1 (Homo sapiens, UniProt P19419 1-428).
T2 sequence: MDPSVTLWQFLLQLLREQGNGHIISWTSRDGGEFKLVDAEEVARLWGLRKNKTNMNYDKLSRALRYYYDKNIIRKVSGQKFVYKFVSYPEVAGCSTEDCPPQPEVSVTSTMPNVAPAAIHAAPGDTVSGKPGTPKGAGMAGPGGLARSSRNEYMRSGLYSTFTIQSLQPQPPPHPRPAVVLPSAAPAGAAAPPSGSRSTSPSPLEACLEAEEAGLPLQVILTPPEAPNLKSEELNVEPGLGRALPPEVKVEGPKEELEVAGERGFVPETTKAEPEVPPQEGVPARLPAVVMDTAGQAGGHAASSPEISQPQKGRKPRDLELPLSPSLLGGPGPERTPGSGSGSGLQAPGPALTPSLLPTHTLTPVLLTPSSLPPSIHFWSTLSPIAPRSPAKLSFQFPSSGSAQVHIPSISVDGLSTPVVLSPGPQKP
The method, boiled down:
as §1

The next test deals with T3, GABPA (Homo sapiens, UniProt Q06546 1-454).
T3 sequence: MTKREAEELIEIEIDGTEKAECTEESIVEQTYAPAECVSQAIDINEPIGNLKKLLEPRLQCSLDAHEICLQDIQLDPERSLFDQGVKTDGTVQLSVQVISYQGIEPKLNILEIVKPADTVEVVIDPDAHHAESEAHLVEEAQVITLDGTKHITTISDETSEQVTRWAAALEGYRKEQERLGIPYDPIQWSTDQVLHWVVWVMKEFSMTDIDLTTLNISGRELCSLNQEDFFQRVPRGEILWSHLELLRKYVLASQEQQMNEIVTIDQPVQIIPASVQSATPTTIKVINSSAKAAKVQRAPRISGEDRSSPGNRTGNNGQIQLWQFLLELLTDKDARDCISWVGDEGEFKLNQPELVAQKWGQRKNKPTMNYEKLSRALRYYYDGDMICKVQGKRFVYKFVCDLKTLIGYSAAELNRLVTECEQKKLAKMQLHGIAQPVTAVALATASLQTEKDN
The method, boiled down: as §1

A further test deals with T4, ERG (Homo sapiens, UniProt P11308 1-479).
T4 sequence: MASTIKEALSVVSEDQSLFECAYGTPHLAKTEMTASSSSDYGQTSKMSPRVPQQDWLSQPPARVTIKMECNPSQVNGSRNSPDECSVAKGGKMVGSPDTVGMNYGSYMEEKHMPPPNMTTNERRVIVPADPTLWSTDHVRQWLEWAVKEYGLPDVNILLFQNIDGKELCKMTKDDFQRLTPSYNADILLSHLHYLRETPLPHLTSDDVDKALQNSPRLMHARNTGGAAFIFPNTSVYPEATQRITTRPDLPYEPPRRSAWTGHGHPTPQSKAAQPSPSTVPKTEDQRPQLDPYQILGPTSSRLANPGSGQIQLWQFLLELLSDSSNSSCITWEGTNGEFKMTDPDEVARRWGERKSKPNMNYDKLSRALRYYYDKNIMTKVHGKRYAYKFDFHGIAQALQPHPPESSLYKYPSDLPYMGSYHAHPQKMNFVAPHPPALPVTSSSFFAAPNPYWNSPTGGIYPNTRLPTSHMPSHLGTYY
A digest of the protocol: as §1

A further test addresses ELF1 (Homo sapiens, UniProt P32519 1-619). A digest of the protocol: as §1
The target of a further test is T5, EHF (Homo sapiens, UniProt Q9NZC4 1-300).
T5 sequence: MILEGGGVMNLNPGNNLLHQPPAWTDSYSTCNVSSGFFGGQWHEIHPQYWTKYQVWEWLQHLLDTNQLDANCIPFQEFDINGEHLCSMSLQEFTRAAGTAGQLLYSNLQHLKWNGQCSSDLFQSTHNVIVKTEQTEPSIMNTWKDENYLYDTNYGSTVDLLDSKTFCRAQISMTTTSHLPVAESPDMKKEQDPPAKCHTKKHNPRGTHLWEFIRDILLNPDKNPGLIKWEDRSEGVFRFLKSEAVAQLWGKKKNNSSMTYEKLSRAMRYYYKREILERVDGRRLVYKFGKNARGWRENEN
The method, boiled down:
as §1

A further test addresses SPI1 (Homo sapiens, UniProt P17947 1-270). A digest of the protocol:
as §1

The target in a further test is SPIB (Homo sapiens, UniProt Q01892 1-262). The method, boiled down:
as §1

A further test has as its target T6, ELK3 (Homo sapiens, UniProt P41970 1-407).
T6 sequence: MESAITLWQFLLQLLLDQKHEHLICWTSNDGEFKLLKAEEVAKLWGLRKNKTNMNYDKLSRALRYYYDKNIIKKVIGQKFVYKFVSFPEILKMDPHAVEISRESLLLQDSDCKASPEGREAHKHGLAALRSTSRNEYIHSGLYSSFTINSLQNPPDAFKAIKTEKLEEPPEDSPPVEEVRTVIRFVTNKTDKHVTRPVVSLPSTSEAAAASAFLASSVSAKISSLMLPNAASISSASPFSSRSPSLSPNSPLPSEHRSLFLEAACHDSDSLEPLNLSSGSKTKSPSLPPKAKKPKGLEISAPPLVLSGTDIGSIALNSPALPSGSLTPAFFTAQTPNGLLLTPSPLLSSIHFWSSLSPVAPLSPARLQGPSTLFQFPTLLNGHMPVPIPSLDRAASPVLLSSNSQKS
A digest of the protocol:
as §1

Chain of ELF1 (P32519 whole entry): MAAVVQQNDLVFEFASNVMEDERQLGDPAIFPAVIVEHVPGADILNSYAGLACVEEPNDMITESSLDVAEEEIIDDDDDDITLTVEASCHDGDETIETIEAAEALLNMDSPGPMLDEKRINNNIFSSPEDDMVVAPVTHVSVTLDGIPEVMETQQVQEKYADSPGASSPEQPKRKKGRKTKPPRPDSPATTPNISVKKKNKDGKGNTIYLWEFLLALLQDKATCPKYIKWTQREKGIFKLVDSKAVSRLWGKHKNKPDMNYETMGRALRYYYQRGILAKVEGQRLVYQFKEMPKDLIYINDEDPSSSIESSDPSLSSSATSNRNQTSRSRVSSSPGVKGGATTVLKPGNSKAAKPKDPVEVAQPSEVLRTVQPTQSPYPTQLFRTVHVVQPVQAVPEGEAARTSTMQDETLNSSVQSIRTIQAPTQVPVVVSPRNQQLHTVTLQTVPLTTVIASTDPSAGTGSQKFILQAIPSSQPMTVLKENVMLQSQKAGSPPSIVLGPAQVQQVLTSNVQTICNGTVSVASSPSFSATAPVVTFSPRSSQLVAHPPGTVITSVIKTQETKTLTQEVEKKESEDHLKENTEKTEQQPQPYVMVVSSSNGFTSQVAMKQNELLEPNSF
Chain of SPIB (Q01892 whole entry): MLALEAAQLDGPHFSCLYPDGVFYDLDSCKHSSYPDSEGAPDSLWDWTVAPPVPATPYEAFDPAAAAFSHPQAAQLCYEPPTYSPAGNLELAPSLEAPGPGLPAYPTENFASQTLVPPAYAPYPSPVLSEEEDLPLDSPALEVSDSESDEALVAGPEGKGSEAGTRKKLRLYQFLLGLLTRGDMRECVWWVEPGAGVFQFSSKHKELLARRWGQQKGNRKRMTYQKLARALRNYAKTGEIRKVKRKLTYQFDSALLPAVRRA

Turning to TAAGGT, the binding signal is 1.12 fold enrichment (6-mer frequency, TF over GST control) with FLI1; 1.08 fold enrichment (6-mer frequency, TF over GST control) with ELK1; 1.14 fold enrichment (6-mer frequency, TF over GST control) with GABPA; 1.01 fold enrichment (6-mer frequency, TF over GST control) with ERG; 1.04 fold enrichment (6-mer frequency, TF over GST control) with ELF1; 1.17 fold enrichment (6-mer frequency, TF over GST control) in the test with EHF. For the same sequence, the binding signal with SPI1 is 1.02 fold enrichment (6-mer frequency, TF over GST control); with SPIB, 1.07 fold enrichment (6-mer frequency, TF over GST control); with ELK3 it was 1.13 fold enrichment (6-mer frequency, TF over GST control).
In the case of CACTCA, the binding signal with FLI1 is 1.06 fold enrichment (6-mer frequency, TF over GST control); in the test with ELK1 it was 1.17 fold enrichment (6-mer frequency, TF over GST control); in the test with GABPA it was 1.25 fold enrichment (6-mer frequency, TF over GST control); with ERG it was 1.16 fold enrichment (6-mer frequency, TF over GST control); with ELF1, 1.24 fold enrichment (6-mer frequency, TF over GST control); with EHF, 1.19 fold enrichment (6-mer frequency, TF over GST control). For the same sequence, the binding signal with SPI1 was 1.08 fold enrichment (6-mer frequency, TF over GST control); with SPIB, 1.21 fold enrichment (6-mer frequency, TF over GST control); with ELK3, 1.19 fold enrichment (6-mer frequency, TF over GST control).
For AAAATT, the binding signal with FLI1 was 1.35 fold enrichment (6-mer frequency, TF over GST control); in the test with ELK1 it was 1.34 fold enrichment (6-mer frequency, TF over GST control); with GABPA, 1.38 fold enrichment (6-mer frequency, TF over GST control); in the test with ERG it was 1.28 fold enrichment (6-mer frequency, TF over GST control); with ELF1, 1.34 fold enrichment (6-mer frequency, TF over GST control); with EHF, 1.26 fold enrichment (6-mer frequency, TF over GST control). Also, the binding signal with SPI1 was 1.32 fold enrichment (6-mer frequency, TF over GST control); in the test with SPIB, 1.45 fold enrichment (6-mer frequency, TF over GST control); with ELK3 it was 1.33 fold enrichment (6-mer frequency, TF over GST control).
For the sequence GTCTAA, the binding signal in the test with FLI1 was 1.05 fold enrichment (6-mer frequency, TF over GST control); with ELK1, 1.03 fold enrichment (6-mer frequency, TF over GST control); in the test with GABPA it was 1.14 fold enrichment (6-mer frequency, TF over GST control); with ERG, 1.09 fold enrichment (6-mer frequency, TF over GST control); with ELF1, 1.09 fold enrichment (6-mer frequency, TF over GST control); in the test with EHF it was 1.02 fold enrichment (6-mer frequency, TF over GST control). Besides, the binding signal was 1.08 fold enrichment (6-mer frequency, TF over GST control) with SPI1; 1.09 fold enrichment (6-mer frequency, TF over GST control) in the test with SPIB; 1.12 fold enrichment (6-mer frequency, TF over GST control) with ELK3.
CGTCAC: the binding signal with FLI1 was 1.24 fold enrichment (6-mer frequency, TF over GST control); with ELK1, 1.27 fold enrichment (6-mer frequency, TF over GST control); in the test with GABPA, 1.18 fold enrichment (6-mer frequency, TF over GST control); in the test with ERG, 1.31 fold enrichment (6-mer frequency, TF over GST control); with ELF1, 1.24 fold enrichment (6-mer frequency, TF over GST control); in the test with EHF it was 1.2 fold enrichment (6-mer frequency, TF over GST control). Besides, the binding signal is 1.28 fold enrichment (6-mer frequency, TF over GST control) with SPI1; 1.18 fold enrichment (6-mer frequency, TF over GST control) with SPIB; 1.09 fold enrichment (6-mer frequency, TF over GST control) with ELK3.
In the case of TTCTTG, the binding signal with FLI1 was 1.42 fold enrichment (6-mer frequency, TF over GST control); in the test with ELK1, 1.46 fold enrichment (6-mer frequency, TF over GST control); with GABPA, 1.5 fold enrichment (6-mer frequency, TF over GST control); with ERG it was 1.38 fold enrichment (6-mer frequency, TF over GST control); in the test with ELF1 it was 1.46 fold enrichment (6-mer frequency, TF over GST control); with EHF, 1.56 fold enrichment (6-mer frequency, TF over GST control). Besides, the binding signal in the test with SPI1 is 1.45 fold enrichment (6-mer frequency, TF over GST control); in the test with SPIB, 1.39 fold enrichment (6-mer frequency, TF over GST control); with ELK3, 1.35 fold enrichment (6-mer frequency, TF over GST control).
As to GACTTT, the binding signal was 1.04 fold enrichment (6-mer frequency, TF over GST control) with FLI1; 1.18 fold enrichment (6-mer frequency, TF over GST control) with ELK1; 1.17 fold enrichment (6-mer frequency, TF over GST control) in the test with GABPA; 1.16 fold enrichment (6-mer frequency, TF over GST control) with ERG; 1.12 fold enrichment (6-mer frequency, TF over GST control) with ELF1; 1.07 fold enrichment (6-mer frequency, TF over GST control) with EHF. For the same sequence, the binding signal in the test with SPI1 is 1.23 fold enrichment (6-mer frequency, TF over GST control); in the test with SPIB, 1.12 fold enrichment (6-mer frequency, TF over GST control); in the test with ELK3, 1.12 fold enrichment (6-mer frequency, TF over GST control).
Regarding CTTTTA, the binding signal with FLI1 was 1.41 fold enrichment (6-mer frequency, TF over GST control); in the test with ELK1, 1.28 fold enrichment (6-mer frequency, TF over GST control); in the test with GABPA it was 1.41 fold enrichment (6-mer frequency, TF over GST control); with ERG it was 1.28 fold enrichment (6-mer frequency, TF over GST control); with ELF1, 1.29 fold enrichment (6-mer frequency, TF over GST control); with EHF, 1.28 fold enrichment (6-mer frequency, TF over GST control). Moreover, the binding signal was 1.4 fold enrichment (6-mer frequency, TF over GST control) in the test with SPI1; 1.35 fold enrichment (6-mer frequency, TF over GST control) with SPIB; 1.4 fold enrichment (6-mer frequency, TF over GST control) with ELK3.
